Results: PubChem BioAssay (NCI)
About 83,000 compounds went through this panel and 20% of them were active in at least one assay; those are over-represented in the sample as a whole.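 How to read the values: 0–100, growth inhibition (40 = 60% inhibited); 0, no net growth; -100 to 0, cell death (-40 = 40% of starting cells died; -100 = all dead).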 Active and inactive are the calls of the source. Rule for the calls: active = growth percent below 10; inactive = the rest.

Key:
Test in all cases: NCI-60 one-dose screen, 48 h (100 = growth as untreated, 0 = no growth, -100 = all killed)
Details in all cases: 10 µM unless noted
[1] = system: NCI-H23 lung
[2] = system: NCI-H226 lung
[3] = system: NCI-H322M lung
[4] = system: HOP-62 NSCLC
[5] = system: NCI-H460 lung
[6] = system: HOP-92 NSCLC
[7] = system: NCI-H522 lung
[8] = system: A549/ATCC NSCLC
[9] = system: 786-0 renal
[10] = system: COLO 205 colon
[11] = system: DU-145 prostate
[12] = system: K-562 leukemia
[13] = system: MALME-3M melanoma
[14] = system: MDA-MB-231 breast
[15] = system: RXF 393 renal
[16] = system: SF-268 CNS
[17] = system: SF-295 CNS
[18] = system: SF-539 CNS
[19] = system: UACC-257 melanoma
[20] = system: M14 melanoma

Measured: growth

COc1ccc(/C=C/c2c(C(=O)/C=C/c3ccc(C(F)(F)F)cc3)c(C)nc3ccccc23)cc1
inactive: [8] 65.4% | [16] 14.6%
active: [1] -23% | [2] -38.3% | [3] 6.19% | [4] -1.82% | [5] -58.9% | [6] -64.3% | [7] -0.88% | [9] -72.5% | [10] -28.4% | [11] -81% | [12] 8.15% | [13] -46.7% | [14] -20.2% | [15] -83.9% | [17] -49.3% | [18] -76.2% | [19] -38% | [20] -15%

CCN(CC)c1ccc(C2=NN(C(C)=O)C(c3cc(OC)c(OC)c(OC)c3)C2)cc1 (stereo not given)
active: [2] 9.31% | [3] -3.75% | [7] -46.3% | [10] -4.4% | [11] -39.4% | [12] -4.46% | [14] 3.7% | [15] -44% | [17] 7.69% | [18] 2.39% | [20] -28.8%
inactive: [1] 23.5% | [4] 40.7% | [5] 13.4% | [6] 20.6% | [8] 17.1% | [9] 24% | [13] 21.7% | [16] 18.8% | [19] 55.9%

NCCOc1ncccc1/C=C1\c2ccccc2-c2ccc(C(F)F)cc21
active: [5] 9.8%
inactive: [1] 42.3% | [2] 61.8% | [3] 98.8% | [4] 39.9% | [6] 49.6% | [7] 79% | [8] 20.9% | [9] 56.4% | [10] 48.9% | [11] 13.1% | [12] 16.5% | [13] 61.6% | [14] 35.3% | [15] 61.5% | [16] 54.3% | [17] 53.7% | [18] 49.3% | [19] 102% | [20] 64.5%

N#Cc1ccc(NC(=O)c2sc3nc4c(cc3c2N)C(=O)CCC4)cc1
inactive: [1] 106% | [2] 93.7% | [3] 103% | [4] 101% | [5] 85.9% | [6] 95.6% | [7] 103% | [8] 92.5% | [9] 97.8% | [10] 109% | [11] 94.9% | [12] 108% | [13] 89.3% | [14] 109% | [15] 119% | [16] 102% | [17] 82.4% | [18] 99.8% | [19] 106% | [20] 106%

CC1CN(C2CCCCC2)C(=S)N(c2ccccc2)C1=O (stereo not given)
inactive: [1] 100% | [2] 115% | [3] 107% | [4] 93.7% | [5] 107% | [6] 92.8% | [7] 116% | [8] 102% | [9] 92.2% | [10] 127% | [11] 115% | [12] 117% | [13] 119% | [14] 115% | [15] 123% | [16] 102% | [17] 103% | [18] 103% | [19] 109% | [20] 108%

CC1=C(SCCC(=O)OC(C[Se]C2=C(C)C(=O)c3ccccc3C2=O)C(=O)NC(C)(C)C)C(=O)c2ccccc2C1=O (stereo not given)
active: [1] -42.7% | [2] -63.3% | [3] -79.8% | [4] -65.4% | [5] -59% | [6] -66.6% | [7] -48.2% | [8] -40% | [9] -86.1% | [10] -86.4% | [11] -99% | [12] 7.31% | [13] -74.9% | [14] -58% | [15] -89.1% | [16] -96.2% | [17] -30.9% | [18] -99.8% | [19] -88.1% | [20] -84.1%

CCCCn1c(=O)c(-c2cc(-c3ccc(Cl)cc3)nc(-c3ccc(Cl)cc3)c2)cc2cc(C)ccc21
inactive: [1] 101% | [2] 105% | [3] 95.5% | [4] 102% | [5] 106% | [6] 103% | [7] 94.9% | [8] 98.2% | [9] 102% | [10] 111% | [11] 112% | [12] 99.3% | [13] 105% | [14] 92.8% | [15] 105% | [16] 98% | [17] 99.1% | [18] 97.9% | [19] 100% | [20] 102%

Cc1ccc(-c2nc3c(c(-c4ccccc4)nn3-c3ccccc3)c(-c3ccc(O)cc3)c2C#N)cc1
active: [15] -10.4% | [17] -20.9%
inactive: [1] 67.5% | [2] 80% | [3] 88.5% | [4] 40% | [5] 27.4% | [6] 74.5% | [7] 69.4% | [8] 52.3% | [9] 18.6% | [10] 70.4% | [11] 60.5% | [12] 22.3% | [13] 75.1% | [14] 45.9% | [16] 60.2% | [18] 15.2% | [19] 93.9% | [20] 60.3%

CC(C)C(=O)Nc1ccc(-c2nc(-c3cccc(OCCN4CCOCC4)c3)c(-c3ccnc(Br)c3)[nH]2)cc1
inactive: [1] 55.6% | [2] 76.4% | [3] 67.8% | [4] 55.2% | [5] 63.6% | [6] 61.3% | [7] 68.7% | [8] 63% | [10] 43.3% | [11] 71.5% | [13] 33.6% | [14] 57.6% | [16] 60.3% | [18] 24.3% | [19] 56.6% | [20] 59.7%
active: [9] -19.3% | [12] 2.82% | [15] -35.3% | [17] -57.7%

CCOC(=O)c1cn2ncnc(Oc3ccc(NC(=O)NCCN(C)C)c(Cl)c3)c2c1C
inactive: [1] 75.5% | [2] 93.2% | [3] 90.5% | [4] 95.3% | [5] 103% | [6] 44.8% | [7] 87.9% | [8] 92.4% | [9] 76.1% | [10] 55.9% | [11] 86.8% | [13] 58.9% | [14] 65.2% | [15] 55.6% | [16] 65.1% | [17] 94.6% | [18] 71.5%
active: [12] 4.33% | [19] -4.6% | [20] -40.6%

c1cc(-c2nnc(SSc3ncnc4nc[nH]c34)o2)ccn1
active: [7] 6.68% | [20] 7.94%
inactive: [1] 43% | [2] 53.5% | [3] 55.9% | [4] 52.4% | [5] 48.4% | [6] 52.9% | [8] 92.5% | [9] 13.8% | [10] 67.7% | [11] 41.5% | [12] 17% | [13] 103% | [14] 20.6% | [15] 61.8% | [16] 35% | [17] 21.9% | [18] 15.4% | [19] 51.9%

Cc1nn(-c2ccccc2)c(-n2ccnc2)c1/C=N/Nc1nc(-c2ccc(Cl)c(Cl)c2)cs1
inactive: [1] 12.5% | [2] 51.9% | [3] 76% | [4] 10.8% | [7] 31.5% | [9] 20.7% | [10] 52.1% | [12] 18.7% | [13] 22.5% | [16] 41.8% | [17] 57.7% | [18] 59.3% | [19] 62.7% | [20] 45.1%
active: [5] 3.5% | [6] -22.9% | [8] -8.24% | [11] 2.44% | [14] 6.68% | [15] -1.62%

C=C1C(=O)O[C@H]2[C@H]1CC/C(COC(=O)CSCC(=O)OC/C1=C/CC[C@@]3(C)O[C@H]3[C@H]3OC(=O)C(=C)[C@@H]3CC1)=C\CC[C@@]1(C)O[C@@H]21
inactive: [1] 58.1% | [2] 91.6% | [3] 90.7% | [4] 92.7% | [5] 73.9% | [8] 72.8% | [11] 50.3% | [16] 57.8% | [17] 88.1% | [18] 19.3%
active: [6] -16.9% | [7] -69.7% | [9] 7.49% | [10] -54.9% | [12] 9.77% | [13] -10.3% | [14] -16.8% | [15] -86.3% | [19] 9.23% | [20] 1.21%

O=c1c2cccc(Cl)c2sc2c(NCCCNCCO)nc3ccccc3c12
inactive: [1] 52.4% | [2] 67.7% | [3] 44% | [4] 39.6% | [7] 49.5% | [8] 27.5% | [9] 45.6% | [11] 13.9% | [13] 77.8% | [15] 50.3% | [16] 42.1% | [17] 73.9% | [18] 27.4% | [19] 97%
active: [5] -86.2% | [6] -0.275% | [10] -61.4% | [12] -48.1% | [14] -25.3% | [20] -72.7%

Cc1nc(NC(=O)COc2ccc(/C=C3\Cc4ccc(Cl)cc4C3=O)cc2)sc1C
inactive: [1] 100% | [2] 99.2% | [3] 183% | [4] 102% | [5] 101% | [6] 88.9% | [7] 78.9% | [8] 105% | [9] 103% | [10] 120% | [11] 112% | [12] 106% | [13] 238% | [14] 93.7% | [15] 135% | [16] 119% | [17] 110% | [18] 101% | [19] 110% | [20] 114%

CCc1nnc(NC(=O)c2nnn(-c3ccccc3)c2-c2ccco2)s1
inactive: [1] 91.7% | [2] 90.9% | [3] 94.2% | [4] 92.9% | [5] 83.7% | [6] 91.3% | [7] 90.9% | [8] 96.9% | [9] 105% | [10] 109% | [11] 101% | [12] 71.8% | [13] 98.9% | [14] 92.9% | [15] 100% | [16] 107% | [17] 87.2% | [18] 99.7% | [19] 102% | [20] 98.4%
